Publication PMC7862700, “An all-to-all approach to the identification of sequence-specific readers for epigenetic DNA modifications on cytosine”

How the values were obtained:
Test in all cases: DAPPL (digital affinity profiling via proximity ligation, sequencing); 10 mM Tris-HCl pH 7.5, 50 mM NaCl, 1 mM DTT, 4% glycerol, room temperature, 30 min; GST-TFs on glutathione beads, 16-mer random dsDNA library, 0.1% formaldehyde crosslink after washing; high values mean tight binding
FEV = molecular target: T1, FEV (Homo sapiens, UniProt Q99581 1-238); conditions: protein: recombinant; tags: N-terminal GST; dsDNA, one strand shown
T1 sequence: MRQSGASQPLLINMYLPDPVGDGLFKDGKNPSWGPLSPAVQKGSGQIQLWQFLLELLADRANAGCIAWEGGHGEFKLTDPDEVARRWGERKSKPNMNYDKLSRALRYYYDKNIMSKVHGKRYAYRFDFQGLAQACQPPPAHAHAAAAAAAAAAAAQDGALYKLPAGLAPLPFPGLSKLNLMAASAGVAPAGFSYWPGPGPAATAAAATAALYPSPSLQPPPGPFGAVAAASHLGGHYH
Outline: (§1)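 Binding signal is defined as a hexamer's read frequency for one factor over its frequency for the tag-only sample. To obtain reads, GST-fused human transcription factors were expressed in yeast, captured on glutathione beads, barcoded with DNA and pooled with that sample. Pools met 200 nmole of a 16-mer random double-stranded DNA library in Tris/NaCl/DTT/glycerol buffer for 30 min at room temperature before washing, 0.1% formaldehyde crosslinking, proximity ligation (BsaI/T4 ligase, 1 h, 37 °C), PCR and Illumina NextSeq500 sequencing.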

ETV5 = ETV5 (Homo sapiens, UniProt P41161 1-510); conditions: protein: recombinant; tags: N-terminal GST; dsDNA, one strand shown
ETV5, sequence (P41161 whole entry): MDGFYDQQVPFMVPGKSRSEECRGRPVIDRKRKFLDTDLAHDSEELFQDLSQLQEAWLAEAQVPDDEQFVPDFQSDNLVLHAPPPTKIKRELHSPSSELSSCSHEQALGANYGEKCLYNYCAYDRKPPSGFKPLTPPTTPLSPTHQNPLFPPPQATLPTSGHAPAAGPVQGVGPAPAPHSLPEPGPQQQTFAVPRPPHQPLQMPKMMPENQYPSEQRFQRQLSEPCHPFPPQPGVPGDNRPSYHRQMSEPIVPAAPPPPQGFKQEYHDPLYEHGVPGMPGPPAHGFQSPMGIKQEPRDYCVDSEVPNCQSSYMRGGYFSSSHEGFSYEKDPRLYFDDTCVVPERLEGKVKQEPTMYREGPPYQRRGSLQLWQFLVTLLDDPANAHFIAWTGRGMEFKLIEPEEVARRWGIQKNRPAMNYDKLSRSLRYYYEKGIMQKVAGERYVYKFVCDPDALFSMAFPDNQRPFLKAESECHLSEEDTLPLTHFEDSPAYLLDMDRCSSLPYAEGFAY
Outline: as §1

HSF1 = HSF1 (Homo sapiens, UniProt Q00613 1-529); conditions: protein: recombinant; tags: N-terminal GST; chain copies: 3; dsDNA, one strand shown
HSF1, sequence (Q00613 whole entry): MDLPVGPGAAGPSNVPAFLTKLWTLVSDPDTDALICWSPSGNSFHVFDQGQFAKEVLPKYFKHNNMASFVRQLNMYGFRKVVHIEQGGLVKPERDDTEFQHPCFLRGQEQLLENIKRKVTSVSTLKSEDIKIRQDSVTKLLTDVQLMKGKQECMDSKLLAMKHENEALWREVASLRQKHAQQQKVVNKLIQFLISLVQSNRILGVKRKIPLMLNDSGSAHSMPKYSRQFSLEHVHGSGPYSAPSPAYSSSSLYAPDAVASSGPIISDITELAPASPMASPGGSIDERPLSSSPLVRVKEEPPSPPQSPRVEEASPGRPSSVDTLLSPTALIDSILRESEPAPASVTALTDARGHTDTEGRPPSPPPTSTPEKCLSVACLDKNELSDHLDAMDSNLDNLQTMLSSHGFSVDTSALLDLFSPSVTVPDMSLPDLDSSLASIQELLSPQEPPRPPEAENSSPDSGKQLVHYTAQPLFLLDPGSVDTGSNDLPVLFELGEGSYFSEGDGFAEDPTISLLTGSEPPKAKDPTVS
Outline: as §1

SPIC = molecular target: T2, SPIC (Homo sapiens, UniProt Q8N5J4 1-248); conditions: protein: recombinant; tags: N-terminal GST; dsDNA, one strand shown
T2 sequence: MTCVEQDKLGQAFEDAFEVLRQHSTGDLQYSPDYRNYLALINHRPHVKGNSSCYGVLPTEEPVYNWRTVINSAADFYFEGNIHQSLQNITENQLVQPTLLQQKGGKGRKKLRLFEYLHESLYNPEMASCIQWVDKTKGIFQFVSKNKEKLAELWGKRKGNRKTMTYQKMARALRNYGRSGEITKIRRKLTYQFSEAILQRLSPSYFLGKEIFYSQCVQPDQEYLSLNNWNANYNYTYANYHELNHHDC
Outline: as §1

ELF4 = ELF4 (Homo sapiens, UniProt Q99607 1-663); conditions: protein: recombinant; tags: N-terminal GST; dsDNA, one strand shown
ELF4, sequence (Q99607 whole entry): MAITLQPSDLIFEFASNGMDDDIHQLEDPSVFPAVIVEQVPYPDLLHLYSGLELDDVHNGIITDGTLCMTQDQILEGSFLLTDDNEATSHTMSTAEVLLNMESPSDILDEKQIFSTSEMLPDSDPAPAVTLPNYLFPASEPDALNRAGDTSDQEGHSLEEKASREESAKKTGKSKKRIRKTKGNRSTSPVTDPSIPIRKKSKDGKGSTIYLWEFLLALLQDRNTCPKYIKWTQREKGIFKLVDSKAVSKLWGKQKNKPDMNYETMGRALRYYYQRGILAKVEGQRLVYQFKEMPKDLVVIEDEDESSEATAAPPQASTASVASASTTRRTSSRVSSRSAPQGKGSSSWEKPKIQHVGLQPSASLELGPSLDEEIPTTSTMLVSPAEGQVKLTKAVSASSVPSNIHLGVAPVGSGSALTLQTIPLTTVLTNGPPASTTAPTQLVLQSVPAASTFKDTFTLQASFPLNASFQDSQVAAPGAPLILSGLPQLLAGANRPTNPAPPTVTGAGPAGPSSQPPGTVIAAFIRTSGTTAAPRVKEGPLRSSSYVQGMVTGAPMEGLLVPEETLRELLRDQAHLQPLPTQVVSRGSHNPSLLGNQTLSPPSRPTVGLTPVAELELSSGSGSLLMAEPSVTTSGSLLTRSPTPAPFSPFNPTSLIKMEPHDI
Outline: as §1

ELK4 = molecular target: T3, ELK4 (Homo sapiens, UniProt P28324-2 1-405); conditions: protein: recombinant; tags: N-terminal GST; dsDNA, one strand shown
T3 sequence: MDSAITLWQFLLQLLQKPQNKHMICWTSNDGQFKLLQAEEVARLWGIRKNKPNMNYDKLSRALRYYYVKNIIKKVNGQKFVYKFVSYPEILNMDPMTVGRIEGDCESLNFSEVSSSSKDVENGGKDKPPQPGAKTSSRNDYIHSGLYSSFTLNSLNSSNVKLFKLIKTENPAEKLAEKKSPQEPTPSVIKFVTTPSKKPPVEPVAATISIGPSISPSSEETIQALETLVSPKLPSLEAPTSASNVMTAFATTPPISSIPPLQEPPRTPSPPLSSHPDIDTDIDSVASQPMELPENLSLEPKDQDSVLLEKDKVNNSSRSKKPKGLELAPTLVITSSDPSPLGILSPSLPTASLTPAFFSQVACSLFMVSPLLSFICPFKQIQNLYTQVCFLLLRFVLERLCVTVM
Outline: as §1

ETV2 = molecular target: T4, ETV2 (Homo sapiens, UniProt O00321 1-342); conditions: protein: recombinant; tags: N-terminal GST; dsDNA, one strand shown
T4 sequence: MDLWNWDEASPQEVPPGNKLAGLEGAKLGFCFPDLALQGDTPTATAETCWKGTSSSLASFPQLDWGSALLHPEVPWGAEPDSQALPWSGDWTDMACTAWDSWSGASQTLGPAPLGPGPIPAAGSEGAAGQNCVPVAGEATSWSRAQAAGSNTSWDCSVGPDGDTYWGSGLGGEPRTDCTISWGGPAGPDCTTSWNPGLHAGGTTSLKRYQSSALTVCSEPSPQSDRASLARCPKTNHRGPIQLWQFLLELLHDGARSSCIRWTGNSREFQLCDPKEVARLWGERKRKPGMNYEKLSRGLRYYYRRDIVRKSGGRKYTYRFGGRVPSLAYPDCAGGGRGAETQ
Outline: as §1

ELF3 = molecular target: T5, ELF3 (Homo sapiens, UniProt P78545 1-371); conditions: protein: recombinant; tags: N-terminal GST; dsDNA, one strand shown
T5 sequence: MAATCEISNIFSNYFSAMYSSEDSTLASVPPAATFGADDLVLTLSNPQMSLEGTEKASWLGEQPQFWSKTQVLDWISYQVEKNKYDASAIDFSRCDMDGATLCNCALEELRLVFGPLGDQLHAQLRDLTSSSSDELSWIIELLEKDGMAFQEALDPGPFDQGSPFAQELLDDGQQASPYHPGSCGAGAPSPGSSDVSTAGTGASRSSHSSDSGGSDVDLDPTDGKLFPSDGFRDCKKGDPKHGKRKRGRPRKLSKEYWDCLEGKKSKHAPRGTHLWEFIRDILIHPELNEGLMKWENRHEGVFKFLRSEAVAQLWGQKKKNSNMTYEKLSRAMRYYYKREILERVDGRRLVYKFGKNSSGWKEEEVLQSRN
Outline: as §1

CRX = CRX (Homo sapiens, UniProt O43186 1-299); conditions: protein: recombinant; tags: N-terminal GST; dsDNA, one strand shown
CRX, sequence (O43186 whole entry): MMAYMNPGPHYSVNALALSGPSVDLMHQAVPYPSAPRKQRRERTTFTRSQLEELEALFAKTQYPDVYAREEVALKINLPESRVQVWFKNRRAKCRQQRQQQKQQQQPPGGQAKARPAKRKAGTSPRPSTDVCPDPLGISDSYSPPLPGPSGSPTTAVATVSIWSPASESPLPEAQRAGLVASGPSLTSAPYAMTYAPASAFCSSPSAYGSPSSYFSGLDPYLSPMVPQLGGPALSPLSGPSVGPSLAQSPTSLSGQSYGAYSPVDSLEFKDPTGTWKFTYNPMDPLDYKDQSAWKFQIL
Outline: as §1

ETV1 = ETV1 (Homo sapiens, UniProt P50549 1-477); conditions: protein: recombinant; tags: N-terminal GST; dsDNA, one strand shown
ETV1, sequence (P50549 whole entry): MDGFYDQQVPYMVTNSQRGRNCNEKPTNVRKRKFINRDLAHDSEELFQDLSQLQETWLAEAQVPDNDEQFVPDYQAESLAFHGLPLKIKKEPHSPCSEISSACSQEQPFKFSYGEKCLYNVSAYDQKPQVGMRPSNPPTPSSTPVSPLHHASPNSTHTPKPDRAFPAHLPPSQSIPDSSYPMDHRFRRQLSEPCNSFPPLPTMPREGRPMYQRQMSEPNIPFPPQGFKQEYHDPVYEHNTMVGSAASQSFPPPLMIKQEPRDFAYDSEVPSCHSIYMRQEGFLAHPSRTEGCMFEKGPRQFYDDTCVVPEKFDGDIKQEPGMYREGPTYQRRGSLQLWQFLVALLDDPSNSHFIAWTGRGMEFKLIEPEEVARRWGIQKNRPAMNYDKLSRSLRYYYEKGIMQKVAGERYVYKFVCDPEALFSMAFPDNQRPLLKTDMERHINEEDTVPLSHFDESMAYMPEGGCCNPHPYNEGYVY
Outline: as §1

ERF = molecular target: T6, ERF (Homo sapiens, UniProt P50548 1-548); conditions: protein: recombinant; tags: N-terminal GST; dsDNA, one strand shown
T6 sequence: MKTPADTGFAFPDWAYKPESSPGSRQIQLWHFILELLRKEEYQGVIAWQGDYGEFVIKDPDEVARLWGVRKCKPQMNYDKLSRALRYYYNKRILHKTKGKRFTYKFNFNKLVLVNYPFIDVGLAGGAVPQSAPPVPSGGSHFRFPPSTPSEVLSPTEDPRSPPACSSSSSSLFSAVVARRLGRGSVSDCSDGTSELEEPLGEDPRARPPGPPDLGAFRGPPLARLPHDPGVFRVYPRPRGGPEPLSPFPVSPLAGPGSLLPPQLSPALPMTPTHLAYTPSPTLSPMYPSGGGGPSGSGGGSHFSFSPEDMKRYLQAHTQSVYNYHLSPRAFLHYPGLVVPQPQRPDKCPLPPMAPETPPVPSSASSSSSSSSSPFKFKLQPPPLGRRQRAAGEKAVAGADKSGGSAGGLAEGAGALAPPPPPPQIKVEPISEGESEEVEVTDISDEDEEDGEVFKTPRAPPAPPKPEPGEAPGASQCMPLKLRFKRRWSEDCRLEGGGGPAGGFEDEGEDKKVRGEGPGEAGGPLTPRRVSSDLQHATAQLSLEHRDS
Outline: as §1

ETV3L = molecular target: T7, ETV3L (Homo sapiens, UniProt Q6ZN32 1-361); conditions: protein: recombinant; tags: N-terminal GST; dsDNA, one strand shown
T7 sequence: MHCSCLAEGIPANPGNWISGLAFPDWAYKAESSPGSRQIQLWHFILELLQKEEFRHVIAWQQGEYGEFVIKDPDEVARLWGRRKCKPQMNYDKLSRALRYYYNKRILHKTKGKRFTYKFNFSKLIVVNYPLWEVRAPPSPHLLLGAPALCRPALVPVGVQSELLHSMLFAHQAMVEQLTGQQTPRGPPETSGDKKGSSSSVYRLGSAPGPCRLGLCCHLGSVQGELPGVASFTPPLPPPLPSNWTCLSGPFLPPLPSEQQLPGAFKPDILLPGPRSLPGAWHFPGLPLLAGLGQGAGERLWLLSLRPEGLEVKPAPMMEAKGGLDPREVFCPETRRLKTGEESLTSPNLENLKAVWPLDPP
Outline: as §1

ETS2 = molecular target: T8, ETS2 (Homo sapiens, UniProt P15036 1-469); conditions: protein: recombinant; tags: N-terminal GST; dsDNA, one strand shown
T8 sequence: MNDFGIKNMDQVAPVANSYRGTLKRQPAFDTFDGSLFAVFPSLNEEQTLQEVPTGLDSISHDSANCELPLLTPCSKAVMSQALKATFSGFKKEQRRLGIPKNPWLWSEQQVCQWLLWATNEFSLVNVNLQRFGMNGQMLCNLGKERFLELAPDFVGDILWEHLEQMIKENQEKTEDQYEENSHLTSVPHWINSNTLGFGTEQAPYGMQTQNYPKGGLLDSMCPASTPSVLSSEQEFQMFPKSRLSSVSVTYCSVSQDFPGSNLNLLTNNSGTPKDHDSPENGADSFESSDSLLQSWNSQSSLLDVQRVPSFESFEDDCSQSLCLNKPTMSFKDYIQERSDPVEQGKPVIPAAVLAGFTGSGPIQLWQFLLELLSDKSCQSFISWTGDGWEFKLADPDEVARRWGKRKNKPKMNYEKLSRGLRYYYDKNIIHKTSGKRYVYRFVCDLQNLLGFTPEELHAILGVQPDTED
Outline: as §1

SPDEF = molecular target: T9, SPDEF (Homo sapiens, UniProt O95238 1-335); conditions: protein: recombinant; tags: N-terminal GST; dsDNA, one strand shown
T9 sequence: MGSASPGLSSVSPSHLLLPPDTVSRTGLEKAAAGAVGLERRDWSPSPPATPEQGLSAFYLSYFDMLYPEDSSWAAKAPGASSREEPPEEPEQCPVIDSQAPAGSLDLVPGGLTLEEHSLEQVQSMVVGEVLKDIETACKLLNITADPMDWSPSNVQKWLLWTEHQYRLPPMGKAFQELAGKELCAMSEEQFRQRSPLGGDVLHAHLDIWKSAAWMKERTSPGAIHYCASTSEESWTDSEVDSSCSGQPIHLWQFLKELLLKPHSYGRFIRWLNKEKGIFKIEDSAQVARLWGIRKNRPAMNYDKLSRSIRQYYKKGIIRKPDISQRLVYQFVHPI
Outline: as §1

ETV7 = molecular target: T10, ETV7 (Homo sapiens, UniProt Q9Y603 1-341); conditions: protein: recombinant; tags: N-terminal GST; dsDNA, one strand shown
T10 sequence: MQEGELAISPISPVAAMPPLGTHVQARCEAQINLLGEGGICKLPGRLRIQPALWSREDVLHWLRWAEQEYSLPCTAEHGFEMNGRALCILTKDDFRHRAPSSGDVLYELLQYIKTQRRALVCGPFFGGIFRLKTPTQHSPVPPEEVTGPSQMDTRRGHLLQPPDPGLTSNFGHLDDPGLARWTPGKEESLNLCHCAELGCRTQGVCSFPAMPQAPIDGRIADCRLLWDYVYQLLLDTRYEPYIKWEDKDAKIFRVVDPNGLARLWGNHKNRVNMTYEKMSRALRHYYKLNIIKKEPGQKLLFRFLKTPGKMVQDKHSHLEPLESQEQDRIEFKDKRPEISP
Outline: as §1

ELF5 = molecular target: T11, ELF5 (Homo sapiens, UniProt Q9UKW6-2 1-255); conditions: protein: recombinant; tags: N-terminal GST; dsDNA, one strand shown
T11 sequence: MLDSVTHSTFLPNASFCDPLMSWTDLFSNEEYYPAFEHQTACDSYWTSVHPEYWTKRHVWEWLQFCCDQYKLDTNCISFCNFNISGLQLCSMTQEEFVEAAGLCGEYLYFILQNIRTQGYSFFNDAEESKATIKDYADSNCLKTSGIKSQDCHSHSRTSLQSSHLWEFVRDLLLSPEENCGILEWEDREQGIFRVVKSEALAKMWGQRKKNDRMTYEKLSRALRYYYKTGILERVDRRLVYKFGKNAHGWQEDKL
Outline: as §1

ETV3 = molecular target: T12, ETV3 (Homo sapiens, UniProt P41162-2 1-143); conditions: protein: recombinant; tags: N-terminal GST; dsDNA, one strand shown
T12 sequence: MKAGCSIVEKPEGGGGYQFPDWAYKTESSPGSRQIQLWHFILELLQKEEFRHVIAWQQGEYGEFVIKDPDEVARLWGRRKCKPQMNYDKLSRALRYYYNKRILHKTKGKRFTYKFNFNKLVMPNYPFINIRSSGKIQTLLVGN
Outline: as §1

ETV6 = ETV6 (Homo sapiens, UniProt P41212 1-452); conditions: protein: recombinant; tags: N-terminal GST; dsDNA, one strand shown
ETV6, sequence (P41212 whole entry): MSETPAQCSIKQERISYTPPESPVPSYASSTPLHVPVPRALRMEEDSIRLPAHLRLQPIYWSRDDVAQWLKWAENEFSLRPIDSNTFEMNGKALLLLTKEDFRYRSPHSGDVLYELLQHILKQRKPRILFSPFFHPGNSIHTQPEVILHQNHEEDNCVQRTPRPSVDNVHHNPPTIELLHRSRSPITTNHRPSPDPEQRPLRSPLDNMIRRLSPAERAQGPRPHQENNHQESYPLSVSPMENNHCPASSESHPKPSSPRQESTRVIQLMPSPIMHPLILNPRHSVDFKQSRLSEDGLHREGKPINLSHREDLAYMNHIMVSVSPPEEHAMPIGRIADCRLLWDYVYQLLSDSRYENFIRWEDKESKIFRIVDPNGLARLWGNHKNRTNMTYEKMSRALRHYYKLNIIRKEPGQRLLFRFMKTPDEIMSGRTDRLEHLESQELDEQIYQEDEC
Outline: as §1

With TTAATA the binding signal (FEV) was 1.19 fold enrichment (6-mer frequency, TF over GST control), the binding signal (ETV5) was 1.15 fold enrichment (6-mer frequency, TF over GST control) and the binding signal (HSF1) was 2.09 fold enrichment (6-mer frequency, TF over GST control). The binding signal (SPIC) was 1.11 fold enrichment (6-mer frequency, TF over GST control), the binding signal (ELF4) was 1.23 fold enrichment (6-mer frequency, TF over GST control) and the binding signal (ELK4) was 1.08 fold enrichment (6-mer frequency, TF over GST control). The binding signal (ETV2) was 1.25 fold enrichment (6-mer frequency, TF over GST control), the binding signal (ELF3) was 1.06 fold enrichment (6-mer frequency, TF over GST control) and the binding signal (CRX) was 3.19 fold enrichment (6-mer frequency, TF over GST control). For the same sequence, the binding signal (ETV1) was 1.09 fold enrichment (6-mer frequency, TF over GST control), the binding signal (ERF) was 1.24 fold enrichment (6-mer frequency, TF over GST control) and the binding signal (ETV3L) was 1.28 fold enrichment (6-mer frequency, TF over GST control). For the same sequence, the binding signal (ETS2) was 1.21 fold enrichment (6-mer frequency, TF over GST control), the binding signal (SPDEF) was 1.14 fold enrichment (6-mer frequency, TF over GST control) and the binding signal (ETV7) was 1.23 fold enrichment (6-mer frequency, TF over GST control). The binding signal (ELF5) was 1.12 fold enrichment (6-mer frequency, TF over GST control), the binding signal (ETV3) was 1.09 fold enrichment (6-mer frequency, TF over GST control) and the binding signal (ETV6) was 1.15 fold enrichment (6-mer frequency, TF over GST control).
